According to PubChem BioAssay AID1851 (National Center for Advancing Translational Sciences (NCATS), 2009):
Screen size: about 16,000 compounds; about 2,600 (16%) were called active. Another 20% or so got no clear call; they are omitted. The call rests on the fitted dose curve; in most records, active means well fitted curve in the direction sought with a large enough effect; inconclusive means small, poorly fitted or top-dose-only effect, or effect the other way; inactive means no such curve, though single readings can be large or run the other way. The list is a sample of the results.

target: Cytochrome P450 2D6 (Homo sapiens) (UniProt P10635); test: Cytochrome panel assay with activity outcomes; conditions: recombinant CYP, pro-luciferin dealkylation, luminescence, p450-cyp2d6; series mostly up to 57.1 µM; activity, negative = inhibition: at the top concentration
On the % scale 0 is the no-effect control and ±100 the full control effect.

Sequence of Cytochrome P450 2D6 (Homo sapiens) (P10635 whole entry, looked up): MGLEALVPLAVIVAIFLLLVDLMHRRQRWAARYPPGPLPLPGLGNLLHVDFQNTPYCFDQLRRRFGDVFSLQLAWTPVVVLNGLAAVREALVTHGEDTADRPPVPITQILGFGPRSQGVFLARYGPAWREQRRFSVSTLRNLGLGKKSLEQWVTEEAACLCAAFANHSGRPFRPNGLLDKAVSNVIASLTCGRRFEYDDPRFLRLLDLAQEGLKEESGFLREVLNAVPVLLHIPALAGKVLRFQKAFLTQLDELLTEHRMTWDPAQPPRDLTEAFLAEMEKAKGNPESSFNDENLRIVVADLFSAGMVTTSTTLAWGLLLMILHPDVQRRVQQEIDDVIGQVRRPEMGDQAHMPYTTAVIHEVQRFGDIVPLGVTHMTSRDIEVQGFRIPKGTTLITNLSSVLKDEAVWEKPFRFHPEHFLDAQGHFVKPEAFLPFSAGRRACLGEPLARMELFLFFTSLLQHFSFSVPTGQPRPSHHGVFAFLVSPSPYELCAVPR

activity, negative = inhibition, inactive:
CCc1ccc(NC(=O)Cn2nc(C(F)(F)F)c3c2CCC3)cc1 -27%, Cc1cc(C(=O)CC#N)c(C)n1CC(F)(F)F 8.26%, O=c1c(-c2cccc(F)c2)nc2cncnc2n1Cc1ccccc1Cl -3.25%, Cc1ccc(CN2CC34C=CC(O3)C(C(=O)NCc3ccco3)C4C2=O)cc1 (stereo not drawn) -23.4%, CCOC(=O)C1CCN(C(=O)C2CCN(c3nc4ccc(OC)cc4s3)CC2)CC1 -25.3%, C=C1C(=O)O[C@@H]2[C@H]3O[C@]3(C)CCC=C(C)CC[C@@H]12 2.63%, Clc1ccc(-c2nnc(-c3cccc4ccccc34)o2)cc1Cl 17.5% [at 11.4 µM], COc1ccc(CCNC(=O)COC(=O)c2cnc(C)cn2)cc1 -5.73%, Cc1ccc2nc(SCc3nnc(-c4ccccc4[N+](=O)[O-])o3)c(C#N)cc2c1 -4.06%, Cc1ccc(O)c(-c2cc(C(F)(F)C(F)F)nc(-c3ccccc3)n2)c1 -15.4%, Cc1ncc(CSC(=N)N)n1Cc1ccccc1 -11.5% [at 11.4 µM], COCCn1c(=O)c(-c2cc(F)cc(F)c2)nc2cnc(N3CCNCC3)nc21 -10.5%, Cc1ccc(Sc2cc(Cl)nc(N)n2)cc1 18.5%, CC(C)c1ccc(/C=C2\C=C(c3ccc4ccccc4c3)OC2=O)cc1 2.54% [at 11.4 µM], Cc1cccc(C(CC(=O)N2CCCC2)c2ccccc2)c1O (stereo not drawn) -13.7%, COc1ccc(-n2c(=O)c(-c3cccs3)nc3cnc(Nc4cccc(OC)c4)nc32)cc1 6%, Cc1ccc2cc(C(=O)O)c(C)nc2c1 14.1%, CC1(C)S[C@@H]2[C@H](NC(=O)[C@@H](NC(=O)N3CCNC3=O)c3ccccc3)C(=O)N2[C@H]1C(=O)O -1.37% [at 25.6 µM], COC(=O)[C@@]1(Cc2ccc(OC)cc2)[C@H]2c3cc(C(=O)N(C)C)[nH]c3C[C@H]2CN1C(=O)c1ccccc1 -14.8%, O=C(O)c1ccccc1NCn1c(=S)sc2ccccc21 -8.67% [at 11.4 µM], CCOC(=O)CSC1=C(C#N)C(C)C2=C(CCCC2=O)N1 (stereo not drawn) -12.6%

AC50, active:
O=C(NCCCCc1ccccc1)C1CC(c2ccccc2[N+](=O)[O-])=NO1 (stereo not drawn) 0.1 µM, CC(=O)NCCNc1nc(-c2ccccc2Cl)nc2ccccc12 12.6 µM, Cc1cnc(NC(=O)CSc2ccc(Cl)cc2)s1 3.98 µM, O=C(c1cnc(N2CCN(c3ncccn3)CC2)c2ccccc12)N1CCN(c2ccccn2)CC1 11.2 µM, O=[N+]([O-])c1cc(F)c(N2CCOCC2)cc1N1CCCCC1 10 µM, O=C(NCC1COc2ccccc2O1)C1CCN(S(=O)(=O)c2cccc3nsnc23)CC1 (stereo not drawn) 3.55 µM, COc1ccc2[nH]cc(CCNc3ccnc(-c4ccccc4C)n3)c2c1 2.51 µM
